PubChem BioAssay AID1159580 (chemical genetic matrix, 2015)
Screen size: about 5,500 compounds; about 2,000 (36%) were called active. Inconclusive results (about 18%) are left out. No stated cut-off is given here; in the data, active means normalized growth mostly below about 0.91 (no sharp cut-off); inconclusive means no clear call, values can overlap the other calls; inactive means mostly above about 0.92. This is one part of the list.

Assay: chemical genetic growth profiling, strain panel (AID 1159580);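 further: tested at 20 µM; growth read once vehicle control cultures reached saturation at 30 °C; 1 = growth at the plate median or of vehicle wells; lower values mean less growth of the strain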
Conditions: S. cerevisiae deletion strains, growth OD

Measured: normalized growth

Cc1ccc(N=CN(C)C=Nc2ccc(C)cc2C)c(C)c1
inactive: locus YAL021C, strain ccr4, active compounds read low 0.944 | locus YAL026C, strain drs2, active compounds read low 0.962 | locus YAL030W, strain snc1, active compounds read low 0.984 | locus YBL061C, strain skt5, active compounds read low 0.986 | locus YBR009C, strain hhf1, active compounds read low 0.926 | locus YBR023C, strain chs3, active compounds read low 1 | locus YBR171W, strain sec66, active compounds read low 0.971 | locus YBR231C, strain swc5, active compounds read low 1 | locus YBR279W, strain paf1, active compounds read low 0.983 | locus YCL011C, strain gbp2, active compounds read low 0.965 | locus YCL016C, strain dcc1, active compounds read low 0.971 | locus YCL061C, strain MRC1, active compounds read low 0.952 | locus YCL069W, strain vba3, active compounds read low 0.979 | locus YCR088W, strain abp1, active compounds read low 0.99 | locus YDL005C, strain med2, active compounds read low 0.987 | locus YDL040C, strain nat1, active compounds read low 0.987 | locus YDR001C, strain nth1, active compounds read low 0.979 | locus YDR069C, strain doa4, active compounds read low 0.969 | locus YDR137W, strain rgp1, active compounds read low 0.981 | locus YDR159W, strain sac3, active compounds read low 0.974 | locus YDR195W, strain ref2 1.03 | locus YDR297W, strain sur2, active compounds read low 0.977 | locus YDR334W, strain swr1, active compounds read low 0.987 | locus YDR335W, strain msn5, active compounds read low 0.966 | locus YDR392W, strain spt3, active compounds read low 0.925 | locus YEL003W, strain gim4, active compounds read low 0.957 | locus YEL037C, strain rad23, active compounds read low 0.98 | locus YEL061C, strain CIN8 (second series), active compounds read low 0.986 | locus YER015W, strain faa2, active compounds read low 0.972 | locus YER016W, strain bim1, active compounds read low 0.975 | locus YER111C, strain swi4, active compounds read low 0.955 | locus YER155C, strain BEM2 (second series), active compounds read low 1.01 | locus YFR010W, strain ubp6, active compounds read low 0.987 | locus YGL167C, strain pmr1, active compounds read low 0.98 | locus YGL173C, strain kem1, active compounds read low 0.962 | locus YGL227W, strain vid30, active compounds read low 0.988 | locus YGL240W, strain doc1, active compounds read low 0.969 | locus YGL253W, strain hxk2, active compounds read low 0.979 | locus YHR013C, strain ard1, active compounds read low 0.943 | locus YHR027C, strain rpn1, active compounds read low 0.975 | locus YHR030C, strain SLT2, active compounds read low 0.999 | locus YHR079C, strain IRE1, active compounds read low 1.01 | locus YHR142W, strain chs7, active compounds read low 0.957 | locus YJL092W, strain hpr5, active compounds read low 0.978 | locus YJL095W, strain BCK1 (second series), active compounds read low 0.978 | locus YJL095W, strain BCK1, active compounds read low 0.962 | locus YJL115W, strain asf1, active compounds read low 0.966 | locus YJL129C, strain trk1, active compounds read low 0.976 | locus YJL154C, strain vps35, active compounds read low 0.987 | locus YJL164C, strain tpk1, active compounds read low 0.97 | locus YJL166W, strain qcr8, active compounds read low 0.974 | locus YJR066W, strain TOR1, active compounds read low 0.962 | locus YKL160W, strain elf1, active compounds read low 0.989 | locus YKR026C, strain gcn3, active compounds read low 0.989 | locus YKR091W, strain srl3, active compounds read low 0.983 | locus YLL001W, strain dnm1, active compounds read low 0.998 | locus YLL026W, active compounds read low 0.996 | locus YLL041C, strain sdh2, active compounds read low 0.98 | locus YLR027C, strain aat2, active compounds read low 0.98 | locus YLR113W, strain HOG1, active compounds read low 0.988 | locus YLR221C, strain rsa3, active compounds read low 0.941 | locus YLR258W, strain gsy2, active compounds read low 0.98 | locus YLR262C, strain YPT6 (second series), active compounds read low 0.962 | locus YLR320W, strain mms22, active compounds read low 0.969 | locus YLR342W, strain FKS1, active compounds read low 0.985 | locus YLR357W, strain rsc2, active compounds read low 0.898 | locus YLR370C, strain arc18, active compounds read low 0.985 | locus YLR384C, strain iki3, active compounds read low 0.993 | locus YML120C, strain ndi1, active compounds read low 0.975 | locus YMR058W, strain fet3, active compounds read low 0.972 | locus YMR125W, strain sto1, active compounds read low 1 | locus YMR129W, active compounds read low 0.97 | locus YMR205C, strain PFK2, active compounds read low 0.998 | locus YMR231W, strain pep5, active compounds read low 0.995 | locus YNL071W, strain lat1, active compounds read low 0.978 | locus YNL183C, strain NPR1, active compounds read low 0.976 | locus YNL209W, strain ssb2, active compounds read low 0.978 | locus YNL248C, strain rpa49, active compounds read low 0.905 | locus YNL322C, strain KRE1 (second series), active compounds read low 0.967 | locus YNR049C, strain mso1, active compounds read low 0.948 | locus YOR001W, strain rrp6, active compounds read low 0.984 | locus YOR070C, strain gyp1, active compounds read low 0.975 | locus YOR080W, strain dia2, active compounds read low 0.973 | locus YOR083W, strain WHI5, active compounds read low 0.983 | locus YOR106W, strain vam3, active compounds read low 0.95 | locus YOR231W, strain MKK1, active compounds read low 0.994 | locus YOR265W, strain rbl2, active compounds read low 0.991 | locus YOR270C, strain vph1, active compounds read low 0.837 | locus YOR290C, strain snf2, active compounds read low 0.949 | locus YPL051W, strain arl3, active compounds read low 0.965 | locus YPL078C, strain atp4, active compounds read low 0.97 | locus YPL106C, strain sse1, active compounds read low 0.948 | locus YPL240C, strain hsp82, active compounds read low 0.994 | locus YPL256C, strain CLN2, active compounds read low 1.01
